We go through 18 molecules from PubChem BioAssay AID493170 (National Center for Advancing Translational Sciences (NCATS), 2011).

SMILES strings stand for the structures. Results filed as inconclusive are left out. Active and inactive are the calls of the source. Calls come from the whole dose curve; as a rule, active = well fitted inhibition curve with a large enough effect; inconclusive = small, poorly fitted or top-dose-only effect, or effect the other way; inactive = flat fitted curve, though single readings scatter.
% is set by controls: 0 for no effect and ±100 for the full control effect; potency is the fitted concentration of half-maximal effect.

Chain of Ubiquitin carboxyl-terminal hydrolase 2 (Homo sapiens) (O75604 whole entry, looked up): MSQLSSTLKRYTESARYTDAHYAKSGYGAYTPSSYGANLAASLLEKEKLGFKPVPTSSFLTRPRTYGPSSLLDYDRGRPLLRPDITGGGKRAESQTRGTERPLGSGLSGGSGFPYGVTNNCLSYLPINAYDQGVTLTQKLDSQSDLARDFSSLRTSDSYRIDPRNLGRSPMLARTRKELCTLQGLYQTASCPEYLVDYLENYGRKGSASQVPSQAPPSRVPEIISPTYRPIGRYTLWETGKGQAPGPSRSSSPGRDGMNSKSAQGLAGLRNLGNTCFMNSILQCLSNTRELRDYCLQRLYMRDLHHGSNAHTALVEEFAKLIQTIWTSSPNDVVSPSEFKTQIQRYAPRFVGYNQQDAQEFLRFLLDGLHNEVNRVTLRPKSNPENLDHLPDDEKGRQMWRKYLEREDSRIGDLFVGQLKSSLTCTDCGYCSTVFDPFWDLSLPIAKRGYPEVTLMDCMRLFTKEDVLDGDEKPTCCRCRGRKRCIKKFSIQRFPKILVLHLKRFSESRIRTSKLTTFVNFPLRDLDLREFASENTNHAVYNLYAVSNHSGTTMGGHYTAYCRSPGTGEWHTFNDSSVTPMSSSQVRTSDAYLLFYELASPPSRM

The test addresses Ubiquitin carboxyl-terminal hydrolase 2 (Homo sapiens) (UniProt O75604). The test is described as follows: Ub-rhodamine 110 based assay for inhibitors Ubiquitin-specific Protease USP2a. Note: nearly all actives have a fitted effect of over 50% in size. As to conditions: USP2a Ub-rhodamine110 cleavage, fluorescence; series mostly up to 38.3 µM; activity change, negative = inhibition: at the top concentration. In outline: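 5 nM USP2a preincubated with compounds for 30 min at RT in 20 mM Tris-HCl pH 8.0, 2 mM CaCl2, 2 mM beta-mercaptoethanol, 0.05% CHAPS. Cleavage of 150 nM Ub-rhodamine 110 read kinetically (Ex 485/Em 531) for 7 min.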
Regarding `CCn1c2ccccc2c2nc3ccccc3nc21`, the “activity change, negative = inhibition” value is -13% (inactive).

For `Cc1ccc(SCc2cc(=O)c3c(=O)n(-c4ccccc4)[nH]c3[nH]2)cc1`, the “activity change, negative = inhibition” value was -19% (inactive).

Turning to `CCCn1c(NC(=O)c2ccc(Br)cc2)nc2ccccc21`, the “activity change, negative = inhibition” value is 0.793% (inactive).

With `Oc1ccc(/C=N/NC(=S)N/N=C/c2ccc(O)cc2)cc1`, the “activity change, negative = inhibition” value was -8.74% (inactive).

Turning to `COC(=O)N/N=C\c1cc(Br)ccc1OCc1ccccc1`, the “activity change, negative = inhibition” value is -10.6% (inactive).

Turning to `COCc1cc(C)nc(SCC[N+](C)(C)CC(=O)Nc2cccc(C(F)(F)F)c2)c1C#N`, the “activity change, negative = inhibition” value was -7.94% (inactive).

As to `CCOC(=O)N1CCC(NC(=O)c2ccc(OC)c(CN3CC(=O)N4CCCC4C3=O)c2)CC1` (stereo not drawn), the “activity change, negative = inhibition” value is -0.633% (inactive).

Consider `O=C(/C=C\c1ccco1)c1ccc(NC(=O)c2ccco2)cc1`, for which the Potency was 10 µM (active).

In the case of `CCN(CC)S(=O)(=O)c1ccc(-c2nnc(SCC(=O)Nc3ccc4c(c3)OCO4)o2)cc1`, the Potency is 10 µM (active).

For `Cc1cc(C)n2nc(S(=O)(=O)NCCc3ccccc3)nc2n1`, the “activity change, negative = inhibition” value was 5.22% (inactive).

For the molecule `O=C1S/C(=C\C=C\c2ccco2)C(=O)N1c1ccc(O)cc1`, the Potency was 8.91 µM (active).

Consider `Cc1cc(NC(=O)CN2C(=O)NC3(CCCCC3C)C2=O)no1` (stereo not drawn), for which the “activity change, negative = inhibition” value is 4.44% (inactive).

Take `CCCCC1NC(C(=O)O)CS1` (stereo not drawn): the “activity change, negative = inhibition” value was -4.19% (inactive).

As for `O=C(CNC(=O)C1CCCCC1)NC1=NCCS1`, the “activity change, negative = inhibition” value was -7.26% (inactive).

Consider `CCOc1ccc(-c2ccc(/C=C3/C(=N)N4C(C)=CSC4=NC3=O)o2)c([N+](=O)[O-])c1`, for which the Potency was 7.94 µM (active).

`CCOC(=O)N1CCN(C(=O)CN(c2ccc(C)c(C)c2)S(=O)(=O)c2ccccc2)CC1`: the “activity change, negative = inhibition” value is -0.973% (inactive).

Turning to `O=C(COc1ccccc1)NCCSc1ccccc1`, the “activity change, negative = inhibition” value is 4.88% (inactive).

Regarding `Cc1ccc(S(=O)(=O)N2[C@@H](c3ccc(C(C)(C)C)cc3)C(C(=O)O)=CC[C@H]2c2ccc(Cl)c(Cl)c2)cc1`, the Potency is 10 µM (active).
